FMDV inh – High Throughput Screening for Foot and Mouth Disease Virus Antivirals | FMDV antiviral cell-based qHTS | Potency, µM (highest dose often 57.9 µM), actives largely listed as inhibitors | 1.2% of 410,000 active | AID 1159524, 2015; calls by dose curve; tested in HEK293T cells; also: read-out not given here; nearly all actives have a fitted effect of over 45% in size
Sm TGR inh – qHTS Assay for the Inhibitors of Schistosoma Mansoni Peroxiredoxins; Schistosoma mansoni thioredoxin glutathione reductase (TGR), Q962Y6; purified TGR, DTNB reduction, TNB absorbance 405 nm; Potency, µM (doses to about 114 µM), actives largely listed as inhibitors; 3% of 360,000 active; also: nearly all actives have a fitted effect of over 60% in size
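Kinetic colorimetric format: TGR-catalysed, NADPH-driven DTNB reduction monitored via TNB absorbance. Enzyme dispensed at 20 nM; compound exposure 15 min at room temperature before reaction start.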
Vaccinia Venus – qHTS for Stage-Specific Inhibitors of Vaccinia Orthopoxvirus: Venus Reporter Primary qHTS; AID 720580, 2013; Vaccinia virus Venus reporter expression, fluorescence; 0.46% of 330,000 active; Potency, µM (top dose mostly 36.5 µM), usual class: inhibitors; calls by dose curve; tested in A549 cells; also: nearly all actives have a fitted effect of over 30% in size
HCMV inh – qHTS Assay for inhibitors of the human cytomegalovirus (HCMV); 4.5% of 410,000 active; activity change, negative = inhibition, % at 57.5 µM; HFF cells, HCMV-luciferase reporter, 72 h; active compounds read low; in the data active = activity change below about -60%; inconclusive = no clear call, values can overlap the other calls; inactive = above about -39%
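Two compound doses tested in HFFs infected with HCMV-luciferase, MOI 1 PFU/cell, 72 h at 37C. Lysate luminescence read with OneGlo; data normalized against buffer-only and 10uM Salinomycin inhibitor controls.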
HCV inhibitor – qHTS Assay for Inhibitors of Hepatitis C Virus (HCV) | Huh7.5.1 HCVcc-Cre infection, luciferase reporter, 44 h | Potency, µM (doses to about 41.8 µM), most hits filed as inhibitors | 3.4% of 340,000 active | AID 651820, 2012
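A cell-based infection assay in which seeded cells (1,000 per well) receive test compound after 4 h, are inoculated with HCVcc-Cre at approximately 0.5 moi, and are incubated 44 h before luminescence detection.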
Vaccinia mCherry – qHTS for Stage-Specific Inhibitors of Vaccinia Orthopoxvirus: mCherry Reporter Primary qHTS. 0.63% of 310,000 active. AID 720579, 2013. Vaccinia virus mCherry reporter infection, fluorescence. Potency, µM (highest dose often 36.5 µM), hits mostly inhibitors; calls by dose curve; tested in A549 cells; also: nearly all actives have a fitted effect of over 35% in size
Of the large screens only hits and unclear results are named; the others gave an inactive call. Compounds with a hit are over-represented: about 9.3% of the library has one in this group of screens. Unless noted, calls follow the shape of the dose curve; as a rule, active = well fitted curve in the direction sought with a large enough effect; inconclusive = small, poorly fitted or top-dose-only effect, or another doubt; inactive = no such curve, though single readings can be large; an effect the other way counts as inactive or inconclusive.

Cc1c(C(=O)N2CCCCCC2)c(S(=O)(=O)N(Cc2ccccc2)C(C)(C)C)c(C)n1C	none (no result: HCV inhibitor)
C[C@]12CC[C@@H](O)C[C@@H]1CC[C@@H]1[C@@H]2CC[C@]2(C)C(=O)[C@H](O)C[C@@H]12	none (no result: Sm TGR inh, HCMV inh, HCV inhibitor)
CC1Cc2cc(/C(O)=C3/C(=O)C(=O)N(Cc4ccco4)C3c3cccs3)ccc2O1 (stereo not given)	Sm TGR inh 35µM (no result: Vaccinia mCherry)
N#C/C(=C(/O)C(Cl)(Cl)Cl)c1nc2ccccc2[nH]1	FMDV inh inconclusive, Sm TGR inh 3.98µM (no result: Vaccinia Venus, Vaccinia mCherry)
COc1ccc(CC(=O)NCc2ccc3c(c2)CCN3C(C)=O)cc1OC	none (no result: HCV inhibitor)
COc1ccc(NC(=S)N(CCCN2CCOCC2)Cc2cn(C)c3ccccc23)cc1	HCMV inh -98, HCV inhibitor inconclusive
CN(C)CC/C=C1\c2ccccc2Sc2ccc(Cl)cc21	Vaccinia Venus inconclusive, HCV inhibitor inconclusive, Vaccinia mCherry inconclusive
O=C(CSc1ncnc2ccccc12)Nc1cccc(S(=O)(=O)N2CCCC2)c1	FMDV inh inconclusive
O=[N+]([O-])/C(=C\Nc1ccccc1Cl)S(=O)(=O)c1ccccc1	Sm TGR inh 40µM (no result: FMDV inh, Vaccinia Venus, HCMV inh, HCV inhibitor, Vaccinia mCherry)
Cc1cccc2nc(-c3cccnc3)c(Nc3ccccc3)n12	FMDV inh 32µM, HCMV inh -74, Vaccinia mCherry inconclusive
COc1ccccc1C(=O)Nc1nnc(S(=O)(=O)N2CCCCCC2)s1	none
CCCCCCSc1cc(-c2nc3ccc(Cl)cn3c2NCCCC)ccc1OC	HCMV inh inconclusive
CN(C)CCNc1ccc(CO)c2sc3ccc(O)cc3c(=O)c12	Vaccinia Venus inconclusive, HCMV inh -97, HCV inhibitor inconclusive, Vaccinia mCherry inconclusive (no result: Sm TGR inh)
CC(C)(C)C(=O)Cn1ncc(Br)c(Br)c1=O	FMDV inh inconclusive, HCMV inh -101.0, HCV inhibitor 10µM (no result: Sm TGR inh, Vaccinia Venus, Vaccinia mCherry)
Cc1cnc([N+](=O)[O-])n1CCOC(=O)NC(=O)c1ccccc1Cl	HCMV inh -66, HCV inhibitor inconclusive
CC(=O)N[C@H](CS)C(=O)O	none (no result: Sm TGR inh, HCMV inh, HCV inhibitor)
Cc1nc2ccc(C(=O)N3CCN(c4ccccn4)CC3)cc2s1	HCMV inh -93.4
CC(C)CC1NC(=O)N(CC(=O)Nc2ccccc2-c2ccccc2)C1=O (stereo not given)	Sm TGR inh 2.24µM
COc1ccccc1CNC(=O)CN(c1ccccc1OC)S(C)(=O)=O	none (no result: HCV inhibitor)
COc1ccc(CC(=O)OC(C)C(=O)NCc2ccc3c(c2)OCO3)cc1OC (stereo not given)	none (no result: Vaccinia Venus, Vaccinia mCherry)
Cn1c(N)c(C(=O)CSc2nn(-c3ccc(F)cc3)c(=S)s2)c(=O)n(C)c1=O	FMDV inh 15.8µM, HCMV inh inconclusive, HCV inhibitor 7.08µM (no result: Vaccinia Venus, Vaccinia mCherry)
CN1CCN(CC2(O)CCN(S(=O)(=O)c3ccc(Cl)cc3)CC2)CC1	HCMV inh -69
O=C1c2ccccc2-c2nc3ccccc3nc21	none (no result: Vaccinia Venus, Vaccinia mCherry)
CCCCC(=O)Nc1c2c(nn1-c1cccc(C)c1C)CS(=O)(=O)C2	none (no result: Vaccinia Venus, Vaccinia mCherry)
CC[C@@H](C(=O)[C@@H](C)[C@@H](O)[C@H](C)CCc1ccc(C)c(O)c1C(=O)O)[C@H]1O[C@](CC)([C@H]2CC[C@](O)(CC)[C@H](C)O2)C[C@@H]1C	FMDV inh 28µM, Vaccinia Venus 10µM, HCMV inh -99, HCV inhibitor 1.8µM, Vaccinia mCherry inconclusive
COc1ccccc1N(CC(=O)Nc1c(C)cccc1C)S(C)(=O)=O	none (no result: FMDV inh)
Cn1c(N)c(C(=O)CSc2nc3ccccc3c(=O)n2CCCN2CCOCC2)c(=O)n(C)c1=O	none (no result: Vaccinia Venus, Vaccinia mCherry)
CC(=O)c1cccc(NC(=O)CSc2ccc(-c3ccco3)nn2)c1	FMDV inh inconclusive, Sm TGR inh inconclusive, HCV inhibitor inconclusive
COC(=O)c1ccc(N2CCCCC2)c(NC(=O)c2ccco2)c1	FMDV inh inconclusive, HCMV inh inconclusive, HCV inhibitor 1.4µM
O=C(Cn1c(=O)cnc2ccccc21)NNC(=O)c1ccc(Cl)cc1	none (no result: Vaccinia Venus, Vaccinia mCherry)
O=C1c2ccccc2C(=O)N1CCCCSc1nc2ccccc2c(=O)n1CCCN1CCOCC1	HCMV inh -104
COc1ccc(CCNc2oc(COc3ccccc3Cl)nc2C#N)cc1OC	FMDV inh 20µM, HCV inhibitor inconclusive
Cc1noc2ncnc(Sc3ccc(Br)cc3)c12	FMDV inh inconclusive, Sm TGR inh inconclusive, HCMV inh -106, HCV inhibitor 32µM
Cc1ccc(C2=NCCn3nc4cc([N+](=O)[O-])ccc4c32)cc1	Sm TGR inh 40µM, Vaccinia mCherry inconclusive
CCc1ccc(NS(=O)(=O)c2c(C)nc3sc(CC)nn3c2=O)cc1	FMDV inh inconclusive, Vaccinia mCherry inconclusive
O=C1CC(N2CCCCCC2)C(=O)N1c1ccc(F)cc1 (stereo not given)	Sm TGR inh 10µM
Cc1cc(C)cc(NS(=O)(=O)c2c(C)nc3scc(C)n3c2=O)c1	Sm TGR inh inconclusive (no result: HCV inhibitor)
COc1ccc(C(=O)/C(=C/O)N=Nc2ccc(F)cc2)cc1	HCMV inh inconclusive, HCV inhibitor inconclusive
O=C(COC(=O)c1nc(Cl)ccc1Cl)Nc1ncc(Cl)cc1Cl	none
Cc1ccccc1NC(=O)C1C2CCCC1C2c1ccccc1 (stereo not given)	none
O=C(NCCN1CCOCC1)c1cnn2c(-c3ccccc3)cc(-c3ccccc3)nc12	HCV inhibitor 11.2µM (no result: Vaccinia Venus, Vaccinia mCherry)
O=C(CCSCc1ccccc1F)N1CCN(c2ccc(F)cc2)CC1	none (no result: HCV inhibitor)
Cc1ccc(S(=O)(=O)N2CCOCC2)cc1C(=O)OCC(=O)NC1CCS(=O)(=O)C1 (stereo not given)	none
CCOC(=O)N1CCN(C(=O)Cc2ccc(Cl)cc2)CC1	none (no result: Vaccinia mCherry)
CCn1cc(C(=O)NC(=S)Nc2ccccc2[N+](=O)[O-])cn1	none
CS(=O)(=O)Cc1cccc(C(=O)NC2CCSc3ccccc32)c1 (stereo not given)	none

Screening results (PubChem BioAssay)
